TDP1 cell CPT: growth inhibition of DT40 Tdp1-/-;hTDP1 cells with camptothecin (screen for TDP1 inhibitors); chicken DT40 Tdp1-/-;hTDP1 cells + 20 nM CPT, ATP luminescence, 48 h; Potency, µM (series often up to 46.2 µM), for the others: at the top dose activity change, negative = growth inhibition, most hits filed as inhibitors; 420,000 compounds, 12% hits; further: potency means the concentration at half of the fitted maximal effect; on the % scale 0 is the no-effect control and ±100 the full control effect; nearly all actives have a fitted effect of over 55% in size
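Chicken DT40 Tdp1-/- cells stably complemented with human TDP1 were seeded at 400 cells/well in medium containing 20 nM camptothecin, exposed to pin-transferred compounds, and grown at 37 °C for at least 48 hr. Viability was read as ATP luminescence.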
IL1B secr inh: blocks inflammasome-driven IL-1 beta release; THP-1 LPS/ATP IL-1B secretion, AlphaLISA, 16 h; active compounds read low; activity change, % at 57.5 µM; 360,000 compounds, 4.7% hits; in the data active means activity change below about -50%; inconclusive means mostly about -30% to -49%; further: on the % scale 0 is the no-effect control and ±100 the full control effect
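Secreted IL-1B measured by AlphaLISA bead assay after 16 h compound exposure of THP-1 cells; compounds (final up to 57.5 uM) added 1 h before LPS (250 ng/mL) and ATP (1.25 mM) stimulation; lower signal means less secretion.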
DT40 TDP1 no CPT: qHTS for Inhibitors of human tyrosyl-DNA phosphodiesterase 1 (TDP1): qHTS in cells in absence of CPT | DT40 Tdp1-/- hTDP1 cells, no CPT, ATP luminescence, 48 h | Potency, µM (doses to about 46.2 µM), without a hit: at the top dose activity change, negative = growth inhibition, actives largely listed as inhibitors | 420,000 compounds, 15% hits | AID 686978, 2013; further: potency means the concentration at half of the fitted maximal effect; on the % scale 0 is the no-effect control and ±100 the full control effect; nearly all actives have a fitted effect of over 55% in size
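Chicken DT40 Tdp1-/- cells complemented with human TDP1, screened without camptothecin (DMSO vehicle only), 400 cells/well. Compounds pin-transferred, cells incubated at 37 °C for at least 48 hr. Growth read as ATP-dependent luminescence (CellTiter-Glo, 30 min at RT).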
HepG2 viability: kills HepG2 cells in TGF-b inhibitor counter-screen. 410,000 compounds, 0.76% hits. Potency, µM (titrated, usually from 46.1 µM), for the others: at the highest dose activity change, negative = cytotoxicity, actives largely listed as cytotoxic. AID 588856. HepG2 CAGA-GFP viability, ATP luminescence, 18 h; further: potency means the concentration at half of the fitted maximal effect
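CellTiter-Glo luminescence gave cytotoxicity after 18 hours at 37 degrees C. The cells were HepG2 CAGA-GFP in 1% FBS DMEM, stimulated with 500 pg/mL TGF-beta after compound addition. %Activity was normalised to no-cell wells (complete cell-killing) and DMSO (no toxicity), and curves were fitted and classified.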
TDP1 block: blocks human tyrosyl-DNA phosphodiesterase 1; recombinant TDP1, AlphaScreen DNA substrate cleavage; 350,000 compounds, 0.28% hits; Potency, µM (highest dose often 130 µM), for inactives: at the top dose activity change, negative = inhibition, hits mostly inhibitors; Q9NUW8; further: potency means the concentration at half of the fitted maximal effect; on the % scale 0 is the no-effect control and ±100 the full control effect; nearly all actives have a fitted effect of over 40% in size
Target sequence (Q9NUW8 whole entry, looked up): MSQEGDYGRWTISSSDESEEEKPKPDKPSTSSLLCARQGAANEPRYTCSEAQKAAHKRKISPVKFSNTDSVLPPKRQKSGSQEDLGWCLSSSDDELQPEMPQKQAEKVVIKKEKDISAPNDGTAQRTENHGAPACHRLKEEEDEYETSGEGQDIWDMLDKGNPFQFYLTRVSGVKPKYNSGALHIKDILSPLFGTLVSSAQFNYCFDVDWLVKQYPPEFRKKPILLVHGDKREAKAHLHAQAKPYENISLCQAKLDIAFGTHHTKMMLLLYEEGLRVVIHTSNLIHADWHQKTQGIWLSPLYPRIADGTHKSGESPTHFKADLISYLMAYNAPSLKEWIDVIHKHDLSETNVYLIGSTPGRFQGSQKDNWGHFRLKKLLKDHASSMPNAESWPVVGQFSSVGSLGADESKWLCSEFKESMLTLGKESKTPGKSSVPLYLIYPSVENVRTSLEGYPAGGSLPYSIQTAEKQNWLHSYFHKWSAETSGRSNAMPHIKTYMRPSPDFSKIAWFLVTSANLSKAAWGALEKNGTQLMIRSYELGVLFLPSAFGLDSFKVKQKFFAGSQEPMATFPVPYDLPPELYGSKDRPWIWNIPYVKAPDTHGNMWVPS
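Recombinant E. coli-expressed Tdp1 (1 nM) preincubated with compound 15 min at RT, then 5'-biotin/3'-phosphotyrosine-FITC DNA substrate (15 nM) added for 5 min. AlphaScreen beads (10 ug/ml) added, 10 min RT; tyrosine-FITC cleavage read as signal loss.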
TGFb SMAD3 inh: inhibitors of TGF-b signaling. HepG2 CAGA-GFP TGF-b/SMAD3 reporter, GFP fluorescence, 18 h; TGF-beta stimulated, 500 pg/mL final. Potency, µM (doses to about 46.1 µM), without a hit: at the highest dose activity, negative = inhibition, usual class: inhibitors. 410,000 compounds, 1.2% hits; further: potency means the concentration at half of the fitted maximal effect; on the % scale 0 is the no-effect control and ±100 the full control effect; nearly all actives have a fitted effect of over 65% in size
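Cell-based qHTS in HEPG2 carrying a CAGA-GFP Smad reporter; compounds added before 500 pg/mL final TGF-beta, 18 h incubation at 37 degrees C, GFP fluorescence quantified per cell by imaging cytometry.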
The depositor's hits bear a star; u = inconclusive; x = not tested or not shown; ! = a repeat was not active; [ ] = another dose, or the depositor's remark. Most compounds without a hit are left out; they make up all but 18% or so of the library. Unless noted, the call rests on the fitted dose curve; in most records, active means well fitted curve in the direction sought with a large enough effect; inconclusive means small, poorly fitted or top-dose-only effect, or another doubt; inactive means no such curve, though single readings can be large; an effect the other way counts as inactive or inconclusive.

SMILES	TDP1 cell CPT	IL1B secr inh	DT40 TDP1 no CPT	HepG2 viability	TDP1 block	TGFb SMAD3 inh
COc1ccc(C(=O)Nc2ccccc2SCc2cc(=O)c3cccc(C)c3[nH]2)cc1	-12%	x	u	-4%	8%	-33%
Cc1ccc(C(=O)NC2(C(F)(F)F)C(=O)Nc3c2c(=O)[nH]c(=O)n3CCc2ccccc2)cc1 (centres undefined)	10%	x	10%	-15%	1%	0%
S=C(NCc1ccco1)Nc1cccc(Cl)c1	-12%	0	u	-21%	12%	u
O=C(N/N=C/c1ccc(Cl)cc1)c1ccc2c(c1)OCO2	u	-6	13µM*	-27%	x	u
CCn1ccnc1CN1CCCCC1C(=O)Nc1ccc(Oc2cccnc2)cc1 (centres undefined)	u	-12	u	-6%	4%[56.1 µM]	-24%
Cn1c(=O)c2c(nc(NCCc3ccccc3)n2Cc2cccc(Br)c2)n(C)c1=O	12µM*	x	13µM*	-11%	x	-37%
Cc1ccccc1OCC(=O)NNC(=O)Cn1[nH]c(=O)c2ccccc2c1=O	8.2µM*	22	u	-3%	1%	8%
CCC(C)Sc1ccc(-c2nc3cnccn3c2NC2CCCCC2)cc1 (centres undefined)	u	-52*!	16µM*	-107%	-12%	-10%
COc1ccc([N+](=O)[O-])cc1NC1CCN(C(=O)c2cccs2)CC1	-22%	-7	-13%	-1%	5%	-6%
Cc1ccc(S(=O)(=O)Nc2cc3c(cc2N2CCOCC2)n(C)c(=O)n3C)c(C)c1	u	x	u	-9%	-2%	3%
COC1=NS(=O)(=O)c2ccccc21	3%	15	-3%	-26%	8%	8%
COc1cc(OC)cc(-c2cc(N)n(S(=O)(=O)Cc3ccccc3)n2)c1	u	-15	18µM*	-8%	3%	17%
CCc1ccc(NC(=O)CN2C(=O)c3cccc4cccc2c34)cc1	-19%	x	-29%	-3%	2%	1%
CCOCCOc1nc(C)cc(C)c1S(=O)(=O)c1ccccc1C	-4%	-3	u	-9%	6%	-13%
COc1ccc(C=O)cc1COc1ccc(NC(C)=O)cc1	x	x	x	x	-2%	x
Cc1ccc(NC(=O)c2cc3nc(-c4ccc5c(c4)OCO5)cc(C(F)(F)F)n3n2)cc1Cl	-4%	x	-9%	2%	3%	-12%
Cc1c(NC(=O)COC(=O)c2ccccc2Cl)c(=O)n(-c2ccccc2)n1C	15%	-2	7%	6%	0%	11%
O=C(NCC1CCCO1)c1ccc(Cl)c(S(=O)(=O)N2CCCCC2)c1 (centres undefined)	-19%	10	-8%	-5%	2%	-14%
CN(C(=O)c1oc(=O)c2ccccc2c1-c1ccccc1)c1cccc(Cl)c1	18µM*	x	23µM*	-27%	3%	u
COc1ccc(-c2cc(C(C)=O)c(C)n2CCC(=O)Nc2ccc(C(F)(F)F)cc2)cc1	12µM*	x	13µM*	-41%	5%	0%
COc1ccccc1C(=O)NC(CCSC)C(=O)NNC(=O)c1ccccc1O (centres undefined)	u	72	29µM*	-31%	1%	1%
CC(C)c1ccc(C(=O)Nc2cc(-c3ccccc3F)nn2-c2ccccc2)cc1	21µM*	x	10µM*	-6%	8%	-18%
Cc1nn(C)c2c1c(C(F)(F)F)cc(=O)n2CC(=O)N1CCN(c2ccccc2F)CC1	u	x	u	-22%	3%	u
CC(C)CCOc1ccc(C(CC(N)=O)C(=O)O)cc1 (centres undefined)	1%	14	6%	3%	1%	-2%
CCc1nc(Nc2cccc(O)c2)c2oc3ccccc3c2n1	u	u	26µM*	-8%	x	u
SMILES	TDP1 cell CPT	IL1B secr inh	DT40 TDP1 no CPT	HepG2 viability	TDP1 block	TGFb SMAD3 inh
Cc1ccccc1Oc1ccc(NC(=O)C2CC=CCC2C(=O)O)cc1 (centres undefined)	15µM*	0	6.5µM*	-12%	6%	-13%
COc1ccc(N2CCN(C(=O)Cn3cnc4sc(C)c(S(=O)(=O)N5CCC(C)CC5)c4c3=O)CC2)cc1	u	x	23µM*	-17%	3%	u
Cc1ccc(Cl)cc1N1CCN(C(=O)C(C)n2ncn3cccc3c2=O)CC1 (centres undefined)	18µM*	-23	23µM*	1%	3%	5%
Cc1cc(C)cc(-c2nnc(SCC(=O)N3CCN(C(=O)c4ccco4)CC3)o2)c1	u	-16	-28%	2%	2%	-4%
C[C@@H]1CN([C@@H](C)CO)C(=O)CCCn2nncc2CO[C@H]1CN(C)S(=O)(=O)c1cccc(F)c1	1%	14	-17%	-32%	x	-17%
CC(=O)N1CCCc2cc(S(=O)(=O)NCc3cccc(C)c3)ccc21	u	x	21µM*	-33%	5%	u
CCCCOc1ccc(C(=O)N/C(=C/C=C/c2ccccc2)C(=O)NC)cc1	26µM*	-21	-19%	-1%	-5%	-21%
Clc1ccc(-c2nc3ccc(Br)cn3c2Cc2ccsc2)cc1	16µM*	44	16µM*	-22%	x	-20%
COc1cc([N+](=O)[O-])cc(/C=N/NC(=O)C(O)(c2ccccc2)c2ccccc2)c1O	4.1µM*	-7	u	-24%	x	-18%
CCc1nc2c(OCc3ccccc3C(=O)OC)cccn2c1N(C)C(=O)c1ccncc1	u	23	-23%	-1%	x	5%

High-throughput results deposited in PubChem by National Center for Advancing Translational Sciences (NCATS).
